Over roughly 68,000 sequences, “fluorescence intensity (a.u.)” has its median near 9,100; the highest 2% begin near 16,000. Many of the other results were omitted from the sample, so the highest values are more common in it than they were.

OsWRKY34, sequence (Q0JBA9 entry or part of it): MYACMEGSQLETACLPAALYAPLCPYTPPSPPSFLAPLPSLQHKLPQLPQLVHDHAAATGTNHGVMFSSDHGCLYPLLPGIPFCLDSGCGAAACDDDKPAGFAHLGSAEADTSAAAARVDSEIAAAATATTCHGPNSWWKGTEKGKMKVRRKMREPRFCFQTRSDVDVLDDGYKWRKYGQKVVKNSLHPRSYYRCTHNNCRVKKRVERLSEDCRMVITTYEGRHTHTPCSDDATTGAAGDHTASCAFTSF

This experiment has as its target OsWRKY34 (Oryza sativa, UniProt Q0JBA9 1-250). Briefly: protein-binding microarray (RPBM); PBS, 2% BSA, 51.3 ng/ul salmon testes DNA, 50 uM zinc acetate, 200 nM TF, 25 C, 1 h; high values mean tight binding. Conditions: protein: recombinant; tags: N-terminal polyhistidine and DsRed monomer fusion (pET32a); label: CyDye5-dUTP incorporated in the synthesized complementary strand; 3' TTTTT single-stranded linker to array surface; dsDNA, one strand shown. Summed up:
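For the binding signal, per-feature fluorescence intensity was read in arbitrary units on an Axon 4000B scanner. Before scanning, a 2% BSA-blocked custom Agilent array made double-stranded with Cy5-dUTP was washed after 1 h at 25 °C with 200 nM protein and 50 µM zinc acetate. The proteins were Ni–NTA-purified transcription factors with N-terminal polyhistidine and DsRed fusions, expressed in E. coli BL21-CodonPlus.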
For “CTGTGGTGGTGTGCATACGGGTTGGGGTGGAGGGCTGCTCCGGAGTCACCTAGTGCAG”, the binding signal is 17900 fluorescence intensity (a.u.).
As for “TTTACATATCTATCTTTTTTTTTTGTTTTTTCTCGCTTTTCGGAGTCACCTAGTGCAG”, the binding signal is 8460 fluorescence intensity (a.u.).
Next, “CTGCTTTTATAGTTTGGTGGGCTTTTCTTTGCTAGTGGGCCGGAGTCACCTAGTGCAG”: 10600 fluorescence intensity (a.u.); “GGATATCCGGTTTTGTGGTTGGGTGACGATTTTGTAATTCCGGAGTCACCTAGTGCAG”: 9010 fluorescence intensity (a.u.); “GGGTTTTTTTTTTTTTTGCTGCTTTGCTTAGCACTTTTTTCGGAGTCACCTAGTGCAG”: 8340 fluorescence intensity (a.u.).
On to “CAAACCTGTGTACTTTCTACGTGTTTTTTCTATGTTTCCGCGGAGTCACCTAGTGCAG”, for which the binding signal was 12100 fluorescence intensity (a.u.).
As for “GGTGGAGGAGGTGGGCGGGGAAAGCGGCGACGTGAGGCGGCGGAGTCACCTAGTGCAG”, the figure is 14400 fluorescence intensity (a.u.); as for “TGCTTGTGGTTTGTATGGAGTTTGGGTGAAGTGTCACGTACGGAGTCACCTAGTGCAG”, 9660 fluorescence intensity (a.u.); as for “ATTTGATGCCGTTGACTTTTTTAAATATGTTTAACCGTTCCGGAGTCACCTAGTGCAG”, 33000 fluorescence intensity (a.u.).
Turning to “GCACAAGGCAGATGGAGGTTGTACAGCTATTATTATTTCACGGAGTCACCTAGTGCAG”, the binding signal was 8380 fluorescence intensity (a.u.).
In the case of “ACCATCCAGCGCGTAACCGATTCCCTGTACATTCGGCCGCCGGAGTCACCTAGTGCAG”, the binding signal is 9080 fluorescence intensity (a.u.).
“GTTTGTTGCAGTTTGGTGTGTATGTTTGTTGCACTTTGATCGGAGTCACCTAGTGCAG”: the binding signal is 9920 fluorescence intensity (a.u.).
As for “GTTTTGTTGGGTCGGCGGCGGCGGGTGAGAGTGGAGAATGCGGAGTCACCTAGTGCAG”, the binding signal is 12900 fluorescence intensity (a.u.).
As for “TTCATATTTTCACCGTTTGGGTAGAGTGGTGGTGGGGTGTCGGAGTCACCTAGTGCAG”, the figure is 10400 fluorescence intensity (a.u.).
With “CTCCGTCGCCACTCACACCCATGGCCTTGACCGCTACTAGCGGAGTCACCTAGTGCAG”, the binding signal is 9550 fluorescence intensity (a.u.).
In the case of “CATCGACTACCTGCCATTCTTCTACTCCAGGGTCTTCTCGCGGAGTCACCTAGTGCAG”, the binding signal was 9510 fluorescence intensity (a.u.).
Consider “AGTATTGTTTTCTCGCTGTCTCTATCCAAATCTTTGAAAACGGAGTCACCTAGTGCAG”, for which the binding signal was 17200 fluorescence intensity (a.u.).
Next, “CTTAACGGCCCATTTATCTTGTCTCTCTGGCCCACCTGCACGGAGTCACCTAGTGCAG”: 12300 fluorescence intensity (a.u.).
“ACATTGTTCTCTCTTTTACGGCCTTTTTTTTTTCTGAATTCGGAGTCACCTAGTGCAG”: the binding signal was 17900 fluorescence intensity (a.u.).
For the sequence “ATTTAGTTCTCAACATACCCCTTTTCATCTTTTTGTCAGACGGAGTCACCTAGTGCAG”, the binding signal was 8840 fluorescence intensity (a.u.).
As for “ATATCTGCTTCTACGTCGTCTACGAAGCCGCCGAGACGTCCGGAGTCACCTAGTGCAG”, the figure is 9320 fluorescence intensity (a.u.); as for “TCCAACTCACTTATCTCGTTTTCCGCGCACACGTTTTTTACGGAGTCACCTAGTGCAG”, 16500 fluorescence intensity (a.u.); as for “CGGAGAGGGAGGGGAGCTAGGGTTTTTCGGGGCGGGGATGCGGAGTCACCTAGTGCAG”, 27600 fluorescence intensity (a.u.).
Consider “TTCTTCTTTTCTTTTTTTTTTGTTTTCTTCTCATTCTTCTCGGAGTCACCTAGTGCAG”, for which the binding signal was 10100 fluorescence intensity (a.u.).
Consider “AAACCTCGCATGCCAATAGTTGGGAACGCCGGGGCGGGGTCGGAGTCACCTAGTGCAG”, for which the binding signal was 9340 fluorescence intensity (a.u.).
Turning to “CTTATGTCTCACTAAATATTTACTTTTGCCATCGGCAAATCGGAGTCACCTAGTGCAG”, the binding signal is 8080 fluorescence intensity (a.u.).
For the sequence “TTTATACTCCTTCTGTTTCATATTATTTTTTTCTACTAGTCGGAGTCACCTAGTGCAG”, the binding signal is 8860 fluorescence intensity (a.u.).
As for “TGGGACTTTATTTGCACTGGTTTTGGGAGTTGAGGGACACCGGAGTCACCTAGTGCAG”, the binding signal is 8550 fluorescence intensity (a.u.).
Turning to “AGTTGGCTATAATATATTTCTTCTCTCTCTATCTCTCATTCGGAGTCACCTAGTGCAG”, the binding signal was 17700 fluorescence intensity (a.u.).
As to “GGCTTTGTATTTTGGTGTTGAGTCCCTTCCATACAAGAACCGGAGTCACCTAGTGCAG”, the binding signal is 8040 fluorescence intensity (a.u.).
Regarding “GGGGAGTTGGGATTTTTGGCGATGTGGGTTTCGTACACCGCGGAGTCACCTAGTGCAG”, the binding signal is 9870 fluorescence intensity (a.u.).
With “CAATTATTACAGGCGGCCAGCGCCTCATGGCTTTTACCTTCGGAGTCACCTAGTGCAG”, the binding signal was 8660 fluorescence intensity (a.u.).
Take “ACTCATGGATGCAGGTCCACCTACATACGTACTACCACAACGGAGTCACCTAGTGCAG”: the binding signal is 8570 fluorescence intensity (a.u.).
As for “CGAGGGAGGGGAGGCGGCGGAGGCGAGAGAGGAGAGGGGACGGAGTCACCTAGTGCAG”, the binding signal is 11000 fluorescence intensity (a.u.).
Consider “AGCCGATCAGCTTCCAGCTCTTCATCCCAGCTTGCATCGTCGGAGTCACCTAGTGCAG”, for which the binding signal was 9300 fluorescence intensity (a.u.).
Take “TGTCACATTCGTCTCCGGTCCGTACGTTGCTGTATTTTAGCGGAGTCACCTAGTGCAG”: the binding signal was 17100 fluorescence intensity (a.u.).
As to “AATGTGGTGGTGGTGGTGGTGAACGGAGGAGGGAGGGAGCCGGAGTCACCTAGTGCAG”, the binding signal was 13000 fluorescence intensity (a.u.).
Regarding “GCCTCGCCTCGCCGCCGGCGGCCACCGTCTCCGCCGCCTCCGGAGTCACCTAGTGCAG”, the binding signal was 8800 fluorescence intensity (a.u.).
In the case of “GATTTCTGTGTTTTTCCTGTGGTCCAATCAAACGGTCATTCGGAGTCACCTAGTGCAG”, the binding signal is 12700 fluorescence intensity (a.u.).
On to “CTCATCCGATTCCTGCGTTTTTCCTGCGCTCCAATCAAACCGGAGTCACCTAGTGCAG”, for which the binding signal is 9990 fluorescence intensity (a.u.).
As for “TTAGTTTTGTTAGATCGTCGATTTTGATTAGTGCGTTTGACGGAGTCACCTAGTGCAG”, the figure is 9190 fluorescence intensity (a.u.); as for “CGGTTGACTTTTTTTTTCTAATAAGCCAAAACGGCTTATTCGGAGTCACCTAGTGCAG”, 18800 fluorescence intensity (a.u.).
Next, “CCACGCCGCACCCACCCACTGCCCGTTCCGTTCCGGCGACCGGAGTCACCTAGTGCAG”: 10900 fluorescence intensity (a.u.); “TCGTTGACTTTCTTGCCGTCTCGCCGCCGCCGCCGCCATGCGGAGTCACCTAGTGCAG”: 23600 fluorescence intensity (a.u.); “CACCTCCCCGCCCACCATTCCCACTTTCGCCCACACACACCGGAGTCACCTAGTGCAG”: 9570 fluorescence intensity (a.u.).

(Values after paper PMC7819943, “Rice protein-binding microarrays: a tool to detect cis-acting elements near promoter regions in rice”.)
